Activity calls are given as the source filed them. How the source made its calls: active means hit-call score of the fitted dose curve at least 0.9, where 1 is the maximum; inactive means score below 0.9.
Legend:
[1] = ATG_GRE_CIS: Attagene CIS-FACTORIAL HepG2 Assay for human Glucocorticoid Response Elements (GRE) (AID 2282947); conditions: HepG2 GRE cis-reporter, Attagene multiplex mRNA; actives raise or lower the signal
In short: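 Following 24 h chemical exposure of transiently transfected HepG2 cells, total RNA was reverse-transcribed and reporter cDNA amplified, fluorescently labelled and sized by capillary electrophoresis. Signal gain or loss was fitted relative to DMSO vehicle.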

[2] = ATG_ISRE_CIS: Attagene CIS-FACTORIAL HepG2 Assay for human Interferon Regulatory Factor 1 (IRF1) binding to an Interferon-Stimulated Response Element (ISRE) (AID 2282948); conditions: HepG2 ISRE cis-reporter (Attagene), mRNA transcription readout; actives raise or lower the signal
In short: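 Quantitation relies on labelled RT-PCR fragments separated by capillary electrophoresis. Human HepG2 cells bearing cis-promoter reporter constructs were treated 24 h; DMSO served as baseline for bidirectional fitting.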

[3] = ATG_M_06_CIS: Attagene CIS-FACTORIAL HepG2 Assay for M06 Transcription Factor (Internal Marker) (AID 2282950); conditions: HepG2 Attagene CIS-FACTORIAL M06 internal marker reporter; actives raise or lower the signal
In short: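 HepG2 cells transiently transfected with cis-regulated multiple reporter transcription units were exposed to chemical for 24 h; reporter mRNA was quantified by RT-PCR, 6-FAM primer labelling, HpaI digestion and capillary electrophoresis, fitted bidirectionally against DMSO.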

[4] = biological target: Hypoxia-inducible factor 1-alpha (Homo sapiens) (UniProt Q16665); assay: ATG_HIF1a_CIS: Attagene CIS-FACTORIAL HepG2 Assay for human Hypoxia Inducible Factor 1 (HIF1A) (AID 2282951); conditions: HepG2 Attagene cis-factorial HIF1a reporter transcription; actives raise or lower the signal
In short: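 Fluorescence intensity of capillary-separated, 6-FAM-labelled reporter amplicons gives mRNA induction in HepG2 cells carrying transfected cis-promoter reporter units; cells exposed 24 h, responses fitted up or down from DMSO.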

[5] = biological target: Hepatocyte nuclear factor 6 (Homo sapiens) (UniProt Q9UBC0); assay: ATG_HNF6_CIS: Attagene CIS-FACTORIAL HepG2 Assay for human Hepatocyte Nuclear Factor 6 (HNF6) (AID 2282952); conditions: HepG2 Attagene cis-factorial HNF6 reporter transcription; actives raise or lower the signal
In short: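 HepG2, transient MRTU transfection (cis promoters); 24 h chemical exposure; total RNA → oligo(dT) RT → PCR → 6-FAM labelling → HpaI cut → CE; bidirectional fit vs DMSO.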

[6] = ATG_MRE_CIS: Attagene CIS-FACTORIAL HepG2 Assay for human Metal Responsive Element (MRE) (AID 2282954); conditions: HepG2 MRE cis-reporter transcription, Attagene multiplex; actives raise or lower the signal
In short: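 Step one: transfect HepG2 with cis-regulated reporter units. Step two: dose 24 h. Step three: isolate RNA, RT-PCR, 6-FAM label, HpaI digest, capillary electrophoresis. Fit bidirectionally to DMSO.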

[7] = ATG_PBREM_CIS: Attagene CIS-FACTORIAL HepG2 Assay for human Phenobarbital-responsive Enhancer Module (PBREM) (AID 2282955); conditions: HepG2 PBREM cis-reporter, Attagene multiplexed transcription; actives raise or lower the signal
In short: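 Cells were transfected with cis-element reporter units and treated for 24 h, after which RNA was extracted and reporter transcripts measured by RT-PCR and capillary electrophoresis.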

[8] = biological target: Paired box protein Pax-6 (Homo sapiens) (UniProt P26367); assay: ATG_Pax6_CIS: Attagene CIS-FACTORIAL HepG2 Assay for human Paired Box 6 (PAX6) (AID 2282956); conditions: HepG2 CIS-FACTORIAL PAX6 reporter transcription, RNA readout; actives raise or lower the signal
In short: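 After twenty-four hours of chemical exposure, transfected HepG2 cells are harvested for RNA. Cis-promoter reporter transcripts are amplified, fluorescently labelled and sized by capillary electrophoresis, with gain and loss of signal scored against DMSO.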

[9] = ATG_PXRE_CIS: Attagene CIS-FACTORIAL HepG2 Assay for human Pregnane X Receptor Element (PXRE) (AID 2282957); conditions: HepG2 Attagene CIS-FACTORIAL PXRE reporter, mRNA; actives raise or lower the signal
In short: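 Transfect HepG2 with MRTUs (cis promoter elements); dose chemical, incubate 24 h; isolate RNA, RT with oligo(dT), PCR, 6-FAM label, HpaI cut, CE. Gain/loss fit vs DMSO.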

[10] = ATG_PPRE_CIS: Attagene CIS-FACTORIAL HepG2 Assay for human Peroxisome Proliferator-activated Response Element (PPRE) (AID 2282958); conditions: HepG2 PPRE cis-element reporter, Attagene transcription factor profiling; actives raise or lower the signal
In short: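 In this cell-based multiplex, a PPRE cis element drives a reporter sequence in transiently transfected HepG2 cells. Following 24 h treatment, labeled cDNA amplicons are sized and quantified by capillary electrophoresis, with DMSO defining baseline.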

[11] = ATG_RORE_CIS: Attagene CIS-FACTORIAL HepG2 Assay for human RAR-related Orphan Receptor Element (RORE) (AID 2282959); conditions: HepG2 Attagene cis-factorial RORE reporter, mRNA; actives raise or lower the signal
In short: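 Endogenous factor activity at a cis response element is read as reporter transcript levels in HepG2 cells, 24 h post-dose. Transcripts are quantified by RT-PCR with capillary electrophoresis, and data fitted in both directions against DMSO.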

[12] = ATG_Sox_CIS: Attagene CIS-FACTORIAL HepG2 Assay for human SRY-box transcription factor (SOX) (AID 2282960); conditions: HepG2 Attagene cis-factorial SOX reporter, mRNA; actives raise or lower the signal
In short: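 Measures mRNA induction of a SOX1-associated reporter in HepG2 after 24 h dosing. Fluorescently labelled RT-PCR fragments are separated by capillary electrophoresis, and gain or loss relative to DMSO control is fitted.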

[13] = biological target: Transcription factor Sp1 (Homo sapiens) (UniProt P08047); assay: ATG_Sp1_CIS: Attagene CIS-FACTORIAL HepG2 Assay for human Specificity Protein 1 (Sp1) (AID 2282961); conditions: HepG2 Sp1 cis-reporter transcription, actives raise or lower the signal
In short: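 Cells: HepG2, transiently transfected with cis-regulated multiplexed reporters. Exposure: 24 h. Detection: reporter transcripts amplified, fluorescently labeled, restriction-digested and sized by capillary electrophoresis. Analysis: bidirectional fit relative to DMSO.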

[14] = ATG_SREBP_CIS: Attagene CIS-FACTORIAL HepG2 Assay for human Sterol Regulatory Element Binding (SREBP) (AID 2282962); conditions: HepG2 Attagene cis-factorial SREBP reporter, mRNA; actives raise or lower the signal
In short: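 Twenty-four hours after chemical dosing of transfected HepG2 cultures, reporter RNA was converted to cDNA, amplified, end-labelled with 6-FAM and resolved by capillary electrophoresis. Responses were fitted relative to DMSO.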

[15] = biological target: Signal transducer and activator of transcription 3 (Homo sapiens) (UniProt P40763); assay: ATG_STAT3_CIS: Attagene CIS-FACTORIAL HepG2 Assay for human Signal Transducer and Activator of Transcription 3 (STAT3) (AID 2282963); conditions: HepG2, Attagene cis-factorial STAT3 reporter transcription; actives raise or lower the signal
In short: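 Transcript-level reporter assay. HepG2 transient MRTU transfection, 24 h exposure, fluorescence detection after RT-PCR and CE; DMSO baseline.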

[16] = ATG_TA_CIS: Attagene CIS-FACTORIAL HepG2 Assay for human TA Basal Promoter (AID 2282964); conditions: HepG2 Attagene CIS-factorial TA basal promoter reporter; actives raise or lower the signal
In short: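 HepG2 cells transiently transfected with multiplexed cis-promoter reporter units, dosed 24 h. Reporter mRNA measured by RT-PCR, 6-FAM labelling, HpaI digestion and capillary electrophoresis; bidirectional fit versus DMSO baseline, serving as background control.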

[17] = ATG_TCF_b_cat_CIS: Attagene CIS-FACTORIAL HepG2 Assay for human T-Cell-Factor with beta-catenin (TCF/b-cat) (AID 2282965); conditions: HepG2 TCF/beta-catenin cis-reporter transcription, actives raise or lower the signal
In short: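 Using capillary electrophoresis as the read-out, labelled reporter cDNA fragments from transiently transfected HepG2 were sized and quantified. Exposure lasted 24 hours; activity in either direction was referenced to DMSO.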

[18] = biological target: Heat shock factor protein 1 (Homo sapiens) (UniProt Q00613); assay: ATG_HSE_CIS: Attagene CIS-FACTORIAL HepG2 Assay for human Heat Shock Transcription Factor 1 (HSE) (AID 2282953); conditions: HepG2 HSE cis-reporter, Attagene RNA transcription; actives raise or lower the signal
In short: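 HepG2 cells transiently transfected with multiple reporter transcription units under cis-regulatory promoter control, measuring endogenous transcription factor activity. After 24 h chemical exposure, reporter mRNA quantified by RT-PCR, fluorescent labelling, HpaI digestion and capillary electrophoresis; bidirectional fit versus DMSO.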

[19] = ATG_M_32_CIS: Attagene CIS-FACTORIAL HepG2 Assay for M32 Transcription Factor (Internal Marker) (AID 2282949); conditions: HepG2 Attagene cis-factorial M32 reporter, mRNA; actives raise or lower the signal;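 further: background control marker of the multiplexed CIS panel rather than a real target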
In short: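 HepG2 cells transiently transfected with multiplexed cis-regulated reporter units, dosed 24 h. Reporter mRNA quantified by RT-PCR, 6-FAM labelling, HpaI digestion and capillary electrophoresis; bidirectional fit vs DMSO.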

Measured: AC50

Chain of Hepatocyte nuclear factor 6 (Homo sapiens) (Q9UBC0 whole entry, looked up): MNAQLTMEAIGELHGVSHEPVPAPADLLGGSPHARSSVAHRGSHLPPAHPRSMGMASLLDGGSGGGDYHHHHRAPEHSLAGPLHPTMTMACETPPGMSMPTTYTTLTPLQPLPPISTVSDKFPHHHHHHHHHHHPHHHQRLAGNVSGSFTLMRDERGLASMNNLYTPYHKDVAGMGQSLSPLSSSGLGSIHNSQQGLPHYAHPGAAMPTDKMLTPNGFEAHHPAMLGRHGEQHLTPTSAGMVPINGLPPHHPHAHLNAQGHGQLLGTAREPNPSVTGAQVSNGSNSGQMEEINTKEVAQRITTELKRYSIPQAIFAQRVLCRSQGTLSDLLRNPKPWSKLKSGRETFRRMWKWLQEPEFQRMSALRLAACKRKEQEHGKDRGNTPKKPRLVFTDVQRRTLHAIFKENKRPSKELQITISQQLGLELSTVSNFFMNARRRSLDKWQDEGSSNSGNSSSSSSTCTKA
Chain of Hypoxia-inducible factor 1-alpha (Homo sapiens) (Q16665 whole entry, looked up): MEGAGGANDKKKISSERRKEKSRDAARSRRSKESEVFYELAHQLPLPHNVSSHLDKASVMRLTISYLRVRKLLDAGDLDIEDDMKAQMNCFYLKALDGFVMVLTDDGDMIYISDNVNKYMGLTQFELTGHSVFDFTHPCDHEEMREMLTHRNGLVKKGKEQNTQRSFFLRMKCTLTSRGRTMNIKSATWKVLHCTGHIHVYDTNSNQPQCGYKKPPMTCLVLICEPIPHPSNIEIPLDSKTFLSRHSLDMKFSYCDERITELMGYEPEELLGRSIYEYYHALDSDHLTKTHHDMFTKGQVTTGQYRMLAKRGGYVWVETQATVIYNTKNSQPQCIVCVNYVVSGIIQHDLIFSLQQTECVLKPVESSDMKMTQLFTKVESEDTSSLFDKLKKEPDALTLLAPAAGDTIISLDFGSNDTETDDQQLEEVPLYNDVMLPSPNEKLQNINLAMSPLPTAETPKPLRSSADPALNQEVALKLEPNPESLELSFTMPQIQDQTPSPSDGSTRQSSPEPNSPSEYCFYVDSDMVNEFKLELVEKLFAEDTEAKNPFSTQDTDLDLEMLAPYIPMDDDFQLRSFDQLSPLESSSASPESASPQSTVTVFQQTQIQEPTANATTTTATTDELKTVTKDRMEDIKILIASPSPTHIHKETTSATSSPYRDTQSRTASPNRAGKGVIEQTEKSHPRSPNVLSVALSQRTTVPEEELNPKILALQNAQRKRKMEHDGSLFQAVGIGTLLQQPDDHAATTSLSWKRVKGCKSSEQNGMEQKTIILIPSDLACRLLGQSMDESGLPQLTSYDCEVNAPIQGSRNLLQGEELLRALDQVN
Chain of Heat shock factor protein 1 (Homo sapiens) (Q00613 whole entry, looked up): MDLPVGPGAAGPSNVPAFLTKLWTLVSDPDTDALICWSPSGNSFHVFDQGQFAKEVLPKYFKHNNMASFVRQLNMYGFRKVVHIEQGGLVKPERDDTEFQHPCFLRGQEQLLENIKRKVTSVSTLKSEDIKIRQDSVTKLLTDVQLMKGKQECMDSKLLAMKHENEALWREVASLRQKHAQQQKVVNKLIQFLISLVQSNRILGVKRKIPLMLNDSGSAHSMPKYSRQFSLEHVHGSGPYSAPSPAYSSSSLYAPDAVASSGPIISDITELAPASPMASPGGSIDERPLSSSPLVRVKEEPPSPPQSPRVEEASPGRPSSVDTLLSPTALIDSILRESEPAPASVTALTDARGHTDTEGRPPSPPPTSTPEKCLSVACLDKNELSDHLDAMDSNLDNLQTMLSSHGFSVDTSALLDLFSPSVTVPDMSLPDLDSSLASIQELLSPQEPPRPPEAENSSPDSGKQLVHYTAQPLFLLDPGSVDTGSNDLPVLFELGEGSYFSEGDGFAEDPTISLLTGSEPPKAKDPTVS
Chain of Signal transducer and activator of transcription 3 (Homo sapiens) (P40763 whole entry, looked up): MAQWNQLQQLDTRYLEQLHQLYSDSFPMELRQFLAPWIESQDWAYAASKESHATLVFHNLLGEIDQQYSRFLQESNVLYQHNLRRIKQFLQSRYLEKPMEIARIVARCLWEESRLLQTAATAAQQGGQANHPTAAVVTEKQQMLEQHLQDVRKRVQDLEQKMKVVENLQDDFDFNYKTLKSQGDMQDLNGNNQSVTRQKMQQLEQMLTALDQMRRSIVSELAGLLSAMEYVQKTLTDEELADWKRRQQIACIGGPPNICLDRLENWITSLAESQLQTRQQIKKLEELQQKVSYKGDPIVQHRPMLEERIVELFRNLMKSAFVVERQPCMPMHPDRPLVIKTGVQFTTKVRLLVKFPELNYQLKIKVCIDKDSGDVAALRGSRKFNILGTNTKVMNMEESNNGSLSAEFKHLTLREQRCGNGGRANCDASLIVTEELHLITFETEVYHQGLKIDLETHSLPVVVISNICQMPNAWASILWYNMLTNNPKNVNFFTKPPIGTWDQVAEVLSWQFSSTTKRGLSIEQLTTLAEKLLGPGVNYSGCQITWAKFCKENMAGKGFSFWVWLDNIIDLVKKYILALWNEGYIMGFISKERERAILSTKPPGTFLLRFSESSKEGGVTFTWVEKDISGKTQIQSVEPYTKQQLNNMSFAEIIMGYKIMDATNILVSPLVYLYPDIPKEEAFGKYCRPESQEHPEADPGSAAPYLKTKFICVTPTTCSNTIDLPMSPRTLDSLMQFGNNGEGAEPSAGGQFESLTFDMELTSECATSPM
Chain of Transcription factor Sp1 (Homo sapiens) (P08047 whole entry, looked up): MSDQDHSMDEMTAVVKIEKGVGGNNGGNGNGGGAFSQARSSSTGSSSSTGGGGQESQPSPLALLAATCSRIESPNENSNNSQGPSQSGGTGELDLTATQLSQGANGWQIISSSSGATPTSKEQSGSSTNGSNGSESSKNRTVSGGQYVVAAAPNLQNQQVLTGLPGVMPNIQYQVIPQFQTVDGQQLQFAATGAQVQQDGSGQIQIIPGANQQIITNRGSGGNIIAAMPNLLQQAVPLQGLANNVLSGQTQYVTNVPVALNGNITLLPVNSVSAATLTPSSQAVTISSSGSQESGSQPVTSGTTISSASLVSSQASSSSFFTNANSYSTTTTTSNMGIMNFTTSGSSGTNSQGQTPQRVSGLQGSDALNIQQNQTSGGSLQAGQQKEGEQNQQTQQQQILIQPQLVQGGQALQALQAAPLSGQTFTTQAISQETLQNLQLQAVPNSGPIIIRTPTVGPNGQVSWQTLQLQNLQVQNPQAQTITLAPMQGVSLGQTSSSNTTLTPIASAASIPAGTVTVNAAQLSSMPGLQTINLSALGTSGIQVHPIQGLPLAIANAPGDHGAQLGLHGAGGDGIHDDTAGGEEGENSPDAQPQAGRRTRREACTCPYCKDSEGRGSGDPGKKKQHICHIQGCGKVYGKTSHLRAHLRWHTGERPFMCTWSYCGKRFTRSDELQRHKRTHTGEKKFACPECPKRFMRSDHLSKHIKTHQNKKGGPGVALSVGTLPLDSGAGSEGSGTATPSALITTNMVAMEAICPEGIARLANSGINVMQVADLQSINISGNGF
Chain of Paired box protein Pax-6 (Homo sapiens) (P26367 whole entry, looked up): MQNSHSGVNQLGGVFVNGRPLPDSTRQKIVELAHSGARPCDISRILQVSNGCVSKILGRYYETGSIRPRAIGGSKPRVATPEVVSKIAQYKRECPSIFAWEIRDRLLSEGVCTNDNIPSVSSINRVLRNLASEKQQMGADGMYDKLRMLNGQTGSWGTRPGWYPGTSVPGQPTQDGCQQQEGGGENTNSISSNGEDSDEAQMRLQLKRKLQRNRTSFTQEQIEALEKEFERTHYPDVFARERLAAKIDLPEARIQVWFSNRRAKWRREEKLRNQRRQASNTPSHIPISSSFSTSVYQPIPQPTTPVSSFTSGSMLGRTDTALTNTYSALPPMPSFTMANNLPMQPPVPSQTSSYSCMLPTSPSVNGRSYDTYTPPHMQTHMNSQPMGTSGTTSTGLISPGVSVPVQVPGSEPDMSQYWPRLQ

CCCCOCCOCCSC#N
inactive: [1] | [2] | [3] | [4] | [5] | [6] | [7] | [8] | [10] | [11] | [12] | [13] | [14] | [15] | [16] | [17]
active: [9] 1.92 µM

CCCCCCCCCCC(CO)CCCCCCCC (stereo not given)
inactive: [1] | [2] | [3] | [4] | [5] | [18] | [6] | [7] | [8] | [9] | [10] | [12] | [13] | [14] | [15] | [16] | [17]

CCCCCCC#CC(=O)OC
active: [9] 30.5 µM
inactive: [1] | [19] | [3] | [4] | [5] | [18] | [6] | [7] | [8] | [10] | [11] | [12] | [13] | [14] | [16] | [17]

COc1ccc(Nc2ccccc2)c(C)c1
inactive: [1] | [19] | [3] | [4] | [5] | [18] | [8] | [12] | [13] | [14] | [16] | [17]
active: [6] 128 µM | [9] 26.9 µM | [10] 67.2 µM

O=c1[nH]c(=O)n([C@H]2CCCO2)cc1F
inactive: [2] | [19] | [3] | [4] | [5] | [18] | [6] | [7] | [8] | [9] | [10] | [12] | [13] | [14] | [15] | [16] | [17]

CCCCCCCCCCCCOCCO
inactive: [1] | [19] | [3] | [4] | [5] | [7] | [8] | [11] | [12] | [16]
active: [6] 52.1 µM | [13] 49.9 µM

CCO[Si](CCCS)(OCC)OCC
inactive: [1] | [19] | [3] | [18] | [6] | [8] | [9] | [10] | [11] | [12] | [13] | [15] | [16] | [17]
active: [4] 28.4 µM

CC1CC(OC(=O)c2ccccc2O)CC(C)(C)C1 (stereo not given)
active: [9] 25.8 µM
inactive: [1] | [19] | [3] | [5] | [18] | [6] | [7] | [8] | [10] | [11] | [12] | [13] | [16]

Clc1sc(Cl)c(Cl)c1Cl
inactive: [2] | [19] | [3] | [4] | [5] | [18] | [6] | [7] | [8] | [9] | [10] | [11] | [12] | [13] | [14] | [15] | [16] | [17]

CC1(CO)CN(c2ccccc2)NC1=O (stereo not given)
inactive: [2] | [19] | [3] | [4] | [5] | [18] | [6] | [7] | [8] | [9] | [10] | [11] | [12] | [13] | [14] | [15] | [16] | [17]

CCOC(=O)c1ccccc1OC
inactive: [2] | [19] | [3] | [4] | [5] | [18] | [6] | [7] | [8] | [10] | [12] | [13] | [14] | [15] | [17]
active: [9] 54 µM

OCCCCCO
inactive: [2] | [19] | [3] | [4] | [5] | [18] | [6] | [7] | [8] | [10] | [12] | [13] | [14] | [15] | [16] | [17]
active: [9] 76.5 µM

CCCCN
inactive: [1] | [19] | [3] | [4] | [5] | [6] | [7] | [8] | [9] | [10] | [11] | [12] | [13] | [14] | [15] | [16] | [17]

C=O
active: [9] 27.7 µM
inactive: [2] | [19] | [3] | [4] | [5] | [18] | [6] | [7] | [8] | [12] | [13] | [14] | [16] | [17]

From PubChem BioAssay (EPA / NIEHS)
